gsp agonist: activates gsp, the McCune-Albright syndrome mutation | Potency, µM (titrated, usually from 76.9 µM), inactives show top-dose activation (cAMP increase), most hits filed as activators | gsp mutant cells, cAMP HTRF, 30 min | 340,000 tested, 0.13% active; active means well fitted activation curve with a large enough effect; inconclusive means small, poorly fitted or top-dose-only effect, or another doubt; inactive means no such curve, though single readings can be large or run the other way; cell line not stated here;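 further: phosphodiesterase inhibitor Ro 20-1724 added with compounds to block cAMP breakdown; potency means the concentration at half of the fitted maximal effect; nearly all actives have a fitted effect of over 60% in size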
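Cells stably selected in G418 were plated at 2000/well, grown 16-24 hr, then given compounds in DMSO with the PDE inhibitor […] (300 uM solution added) for 30 min at 37C; cAMP was read by HTRF.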
RXFP1 ag: activates the human relaxin receptor RXFP1; Potency, µM (series often up to 57.5 µM), without a hit: top-dose activation, actives largely listed as activators; AID 2676; HEK293T-RXFP1 cAMP TR-FRET, 30 min; response scale: percent of porcine relaxin response, buffer zero; 370,000 tested, 0.3% active; active means well fitted activation curve with a large enough effect; inconclusive means small, poorly fitted or top-dose-only effect; further: potency means the concentration at half of the fitted maximal effect; on the % scale 0 is the no-effect control and ±100 the full control effect; nearly all actives have a fitted effect of over 60% in size
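Agonist response is measured as cAMP accumulation in an RXFP1-transfected HEK293T line under PDE4 inhibition. Values are scaled between buffer-only and 29 nM porcine relaxin, and EC50s come from standard Hill equation fits.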
gsp antag: gsp mutant antagonism. gsp-mutant cells, cAMP HTRF, 30 min. Potency, µM (titrated, usually from 76.9 µM), without a hit: top-dose activity change, negative = inhibition, most hits filed as inhibitors. 340,000 tested, 0.4% active. AID 624288; calls by dose curve; cell line not stated here;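 further: intracellular cAMP measured with PDE inhibitor Ro 20-1724 present during compound exposure; potency means the concentration at half of the fitted maximal effect; on the % scale 0 is the no-effect control and ±100 the full control effect; nearly all actives have a fitted effect of over 65% in size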
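G418-selected cells were plated in DMEM/10% FBS for 16-24 h at 37C, then treated with compounds plus the PDE inhibitor […] (300 uM solution added) for 30 min at 37C. Intracellular cAMP was measured by HTRF after 30 min lysis at room temperature.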
RXFP1 antagonist: blocks the human relaxin receptor RXFP1; Q9HBX9; HEK293-RXFP1, relaxin-stimulated cAMP HTRF, 30 min; hits give low values; activity change, negative = inhibition, % at 57.5 µM; 350,000 tested, 0.59% active; AID 1259400;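 active means activity change of -60% or lower, but not beyond a set lower limit; inconclusive means change between -60% and -40%, or beyond the set limit; inactive means change above -40%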; further: on the % scale 0 is the no-effect control and ±100 the full control effect
Akt phos inh: blocks phosphorylation of Akt | 360,000 tested, 0.32% active | AID 651550 | activity change, % for hits at 50 µM | Neuro2A IGF-stimulated pAkt S473 HTRF, 20 min; hits give low values; in the data active means activity change below about -80%; inconclusive means mostly about -51% to -80%; further: on the % scale 0 is the no-effect control and ±100 the full control effect
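Neuro2A cells in DMEM with 0.5% FBS, overnight at 37 deg C, given compound at single 50 µM final, then IGF (6 nM final) for 20 min at 37 deg C. Lysed; phospho-Akt Ser473 by HTRF after 24 h, 665/615 ratio.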
TSHR antag: antagonists of human thyroid stimulating hormone receptor; P16473; TSHR-expressing cells, TSH-stimulated cAMP HTRF, 2 h; hits give low values; activity change, negative = inhibition, % at 11.5 µM; 330,000 tested, 0.2% active; AID 504810;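 active means activity change below a set negative limit, meaning inhibition stronger than a set level, cut at about -70% in these data; inconclusive means activity change between two set negative limits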; further: on the % scale 0 is the no-effect control and ±100 the full control effect
Target sequence (P16473 whole entry, looked up): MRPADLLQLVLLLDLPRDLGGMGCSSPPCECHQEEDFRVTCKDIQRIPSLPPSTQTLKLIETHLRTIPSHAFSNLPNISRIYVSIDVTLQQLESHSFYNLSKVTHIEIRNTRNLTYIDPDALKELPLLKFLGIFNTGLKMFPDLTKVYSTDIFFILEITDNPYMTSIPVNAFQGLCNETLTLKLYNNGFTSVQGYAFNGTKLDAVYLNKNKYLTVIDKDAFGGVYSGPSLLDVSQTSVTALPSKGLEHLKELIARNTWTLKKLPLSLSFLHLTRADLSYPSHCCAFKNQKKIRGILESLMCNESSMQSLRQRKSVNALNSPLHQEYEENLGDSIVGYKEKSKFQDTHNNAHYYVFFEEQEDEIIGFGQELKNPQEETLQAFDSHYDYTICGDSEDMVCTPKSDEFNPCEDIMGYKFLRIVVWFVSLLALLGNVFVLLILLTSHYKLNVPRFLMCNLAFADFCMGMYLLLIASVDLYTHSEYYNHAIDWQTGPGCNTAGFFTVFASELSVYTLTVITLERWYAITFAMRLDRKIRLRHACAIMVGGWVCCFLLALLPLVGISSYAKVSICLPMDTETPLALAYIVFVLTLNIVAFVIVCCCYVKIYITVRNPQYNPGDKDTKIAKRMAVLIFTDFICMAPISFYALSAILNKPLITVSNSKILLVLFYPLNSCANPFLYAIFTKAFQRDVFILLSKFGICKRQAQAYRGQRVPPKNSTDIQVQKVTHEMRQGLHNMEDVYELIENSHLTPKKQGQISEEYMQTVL
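Competitive HTRF cAMP read-out (cryptate anti-cAMP antibody, cAMP-d2; 30 min, room temperature) in freshly harvested TSHR cells. Compounds added before TSH at EC80 (4nM final), followed by 2 hours' incubation at 37 deg C.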
The depositor's hits bear a star; [ ] = another dose, or the depositor's remark. In the library only some 1.3% were active in any assay of this set; here they are far more common.

How did O=C(C1=C(O)C(=O)N(c2nccs2)C1c1ccccc1)c1cc2ccccc2o1 (stereo unspecified) do in these assays?
gsp agonist: inconclusive; RXFP1 ag: 16µM*; gsp antag: -7%; RXFP1 antagonist: 9; Akt phos inh: inactive; TSHR antag: 17

What do the screens show for `Cn1nc(-c2ccc(Cl)cc2)nc2c(=O)n(C)c(=O)nc1-2`?
RXFP1 ag: 4.5µM*; TSHR antag: -21

What do the screens show for `C=CCOc1ccc(C2C(C(=O)c3cccs3)=C(O)C(=O)N2c2nnc(C)s2)cc1` (stereo unspecified)?
gsp agonist: 32µM*; gsp antag: 26%; RXFP1 antagonist: -12; Akt phos inh: inactive

How did COc1ccc(-c2cc(OC(=O)c3cccc(Cl)c3)c3c(C)oc(C)c3c(=O)c2)cc1OC do in these assays?
RXFP1 ag: -1%; RXFP1 antagonist: -25

Results for Cc1ccccc1N1CCN(C2CCCN(C(=O)c3cnsn3)C2)CC1 (stereo unspecified) ?
gsp agonist: -21%; RXFP1 ag: -6%; gsp antag: 2%; RXFP1 antagonist: -7; Akt phos inh: inactive; TSHR antag: -105*

How did CCOc1ccccc1NC(=O)C(NCCN(C)C)c1ccccc1 (stereo unspecified) do in these assays?
gsp agonist: -20%[15.4 µM]; RXFP1 ag: 0%; gsp antag: 11%; RXFP1 antagonist: -6; Akt phos inh: inactive; TSHR antag: 11

What do the screens show for `CNC(=O)c1c(N)sc2c1CCCCC2`?
RXFP1 ag: 1%; TSHR antag: -3

What do the screens show for `CCc1nc2ccccc2n1CC(=O)N1CCN(S(=O)(=O)c2cccc(C(F)(F)F)c2)CC1`?
gsp agonist: -22%; RXFP1 ag: 0%; gsp antag: 3%; RXFP1 antagonist: -11; TSHR antag: 1

How did COc1cc(NC(=O)c2ccccc2[N+](=O)[O-])ccc1NC(=O)c1cc2ccccc2o1 do in these assays?
gsp agonist: 24%; gsp antag: 22µM*; RXFP1 antagonist: -13; Akt phos inh: inactive

How did CCOc1ccc(/C=C2\SC(=O)N(CCNC(=O)C3COc4ccccc4O3)C2=O)cc1OC (stereo unspecified) do in these assays?
gsp agonist: -5%; RXFP1 ag: -2%; gsp antag: 28µM*; Akt phos inh: inactive; TSHR antag: 18

What do the screens show for `Cc1ccc(CN2C(=O)C(=O)c3cc(Br)cc(C)c32)cc1`?
RXFP1 ag: 1%; RXFP1 antagonist: -62*

What do the screens show for `CCCC12CN3CC(C)(CN(C1)C3c1cn(CC)c3ccccc13)C2=O` (stereo unspecified)?
RXFP1 ag: 1%; RXFP1 antagonist: -17

How did O=C(CN1C(=O)COc2ccc(S(=O)(=O)N3CCOCC3)cc21)Nc1ccc(F)c(Cl)c1 do in these assays?
RXFP1 ag: 1%; RXFP1 antagonist: -1

Results for COc1ccc(CC(=O)Nc2cc(-c3cn4cccnc4n3)ccc2OC)cc1 ?
RXFP1 ag: 0%; RXFP1 antagonist: 20

Results for Cc1csc(NC(=O)CSc2nnnn2C)n1 ?
gsp agonist: 7%; RXFP1 ag: 0%; gsp antag: 11%; RXFP1 antagonist: 1; Akt phos inh: -117%*; TSHR antag: 6

How did CCS(=O)(=O)c1ncc(Cl)c(C(=O)Nc2ccc(S(=O)(=O)N3CCC(C)CC3)cc2)n1 do in these assays?
gsp agonist: -13%[15.4 µM]; RXFP1 ag: 2%; gsp antag: -1%; RXFP1 antagonist: inconclusive; Akt phos inh: inactive; TSHR antag: -78*
